Laboratory results reported in paper PMC4336329 (PLoS ONE, 2015).
Hit rate of the full screen: of about 310,000 compounds, about 14,000 (4.5%) showed an effect of 50% or more. The effect is printed as a negative number. Shown is part of a subset that was picked to be rich in strong results.

molecular target: human ether-à-go-go-related gene (hERG) potassium channel (human, UniProt Q12809); test: primary screen, population patch clamp on CHO cells stably expressing hERG; higher = less effect of the substance
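Further: peak tail current of the secondary pulse compared with the same well before compound.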

Chain of human ether-à-go-go-related gene (hERG) potassium channel (Q12809 whole entry, looked up): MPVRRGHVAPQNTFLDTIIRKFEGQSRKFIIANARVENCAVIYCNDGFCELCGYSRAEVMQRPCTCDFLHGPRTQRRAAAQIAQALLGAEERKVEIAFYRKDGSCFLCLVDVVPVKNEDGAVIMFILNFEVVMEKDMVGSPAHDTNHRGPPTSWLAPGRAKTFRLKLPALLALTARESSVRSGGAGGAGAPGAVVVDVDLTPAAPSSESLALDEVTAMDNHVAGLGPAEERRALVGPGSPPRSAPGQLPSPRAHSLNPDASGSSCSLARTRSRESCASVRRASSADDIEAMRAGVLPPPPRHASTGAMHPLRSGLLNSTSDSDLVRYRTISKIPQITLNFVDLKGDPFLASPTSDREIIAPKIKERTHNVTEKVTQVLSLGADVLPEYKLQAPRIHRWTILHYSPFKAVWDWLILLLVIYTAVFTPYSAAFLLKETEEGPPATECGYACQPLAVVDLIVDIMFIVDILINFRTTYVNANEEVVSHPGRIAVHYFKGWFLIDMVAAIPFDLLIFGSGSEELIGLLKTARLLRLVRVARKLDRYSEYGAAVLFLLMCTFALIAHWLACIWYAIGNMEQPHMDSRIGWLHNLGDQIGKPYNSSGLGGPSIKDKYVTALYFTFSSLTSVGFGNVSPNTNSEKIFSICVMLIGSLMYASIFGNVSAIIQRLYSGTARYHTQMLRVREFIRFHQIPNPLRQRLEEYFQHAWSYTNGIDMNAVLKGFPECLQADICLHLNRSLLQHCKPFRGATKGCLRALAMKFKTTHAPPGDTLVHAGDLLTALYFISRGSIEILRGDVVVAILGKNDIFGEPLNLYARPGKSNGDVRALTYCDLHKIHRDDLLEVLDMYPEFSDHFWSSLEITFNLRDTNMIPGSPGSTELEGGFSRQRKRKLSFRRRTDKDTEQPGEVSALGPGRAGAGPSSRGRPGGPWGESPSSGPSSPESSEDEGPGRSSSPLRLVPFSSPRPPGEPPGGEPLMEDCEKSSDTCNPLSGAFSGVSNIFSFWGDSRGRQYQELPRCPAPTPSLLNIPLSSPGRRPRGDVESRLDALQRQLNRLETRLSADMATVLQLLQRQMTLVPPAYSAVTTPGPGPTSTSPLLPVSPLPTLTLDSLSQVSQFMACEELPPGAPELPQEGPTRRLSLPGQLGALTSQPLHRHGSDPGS

Compared with `Cc1ccc(SCC(=O)OCC(=O)N(CC(C)C)C2CCS(=O)(=O)C2)cc1C` (centres unmarked), `CN(C(=O)COC(=O)C1c2ccccc2Oc2ccccc21)C1CCS(=O)(=O)C1` (centres unmarked) is higher in “hERG current change (%, negative = inhibition) at 10uM” value: -4.29% for the first, 4.56% for the second.

Compared with `Cc1sc(NC(=O)c2ccccc2)c(C(c2ccccn2)N2CCN(CCO)CC2)c1C` (centres unmarked), `CCN1CCN(C(c2ccccn2)c2c(NC(=O)c3ccccc3)sc(C)c2C)CC1` (centres unmarked) is lower in “hERG current change (%, negative = inhibition) at 10uM” value: -53.7% for the first, -59.8% for the second.

Going from `CC(=O)Nc1sc2c(c1C(c1ccccn1)N1CCN(C)CC1)CCCC2` (centres unmarked) to `CCc1cc(C(c2ccccn2)N2CCN(C)CC2)c(NC(=O)c2ccccc2)s1` (centres unmarked), the “hERG current change (%, negative = inhibition) at 10uM” value falls from -12.9% to -59.1%.

Compared with `COc1cccc(C(c2c(NC(=O)c3ccccc3)sc(C)c2C)N2CCN(C)CC2)c1` (centres unmarked), `CCOc1ccc(C(c2c(NC(=O)c3ccccc3)sc(C)c2C)N2CCN(CCO)CC2)cc1` (centres unmarked) is lower in “hERG current change (%, negative = inhibition) at 10uM” value: -17.6% for the first, -21.1% for the second.

Compared with `CCc1cc(C(c2ccccc2OC)N2CCOCC2)c(NC(=O)c2ccccc2)s1` (centres unmarked), `CCc1cc(C(c2ccncc2)N2CCN(C)CC2)c(NC(=O)c2ccccc2)s1` (centres unmarked) is lower in “hERG current change (%, negative = inhibition) at 10uM” value: 21.3% for the first, -40.2% for the second.

Compared with `Cc1sc(NC(=O)c2ccccc2)c(C(c2ccc(Cl)cc2)N2CCN(CCO)CC2)c1C` (centres unmarked), `Clc1ccc(-c2nc(NCCN3CCOCC3)c3ccccc3n2)cc1` is lower in “hERG current change (%, negative = inhibition) at 10uM” value: -4.47% for the first, -15.6% for the second.

Compared with `COc1ccc(/C(C)=N/NC(=O)c2nnn(-c3nonc3N)c2-c2ccccc2)cc1`, `COc1cccc(Nc2ccc(C(=O)O)cc2N)c1` is lower in “hERG current change (%, negative = inhibition) at 10uM” value: 19.8% for the first, 11.3% for the second.

Going from `N#CC(c1ccccn1)c1ncc(C(F)(F)F)cc1Cl` (centres unmarked) to `Cc1cnc(C(=O)N2CCCC(C(=O)c3ccc(C(F)(F)F)cc3)C2)cn1` (centres unmarked), the “hERG current change (%, negative = inhibition) at 10uM” value falls from 23.5% to -17.7%.

Compared with `Cc1cccc(Cn2c(C(=O)OC(C)C)cc3c2ccn3C)c1`, `Cc1cccc(CN2CCCC(C(=O)c3cccc(OC(C)C)c3)C2)n1` (centres unmarked) is lower in “hERG current change (%, negative = inhibition) at 10uM” value: 6.07% for the first, -40% for the second.

Going from `S=c1[nH]nc(COc2ccc(Cl)cc2)n1C1CCCCC1` to `CC(C)(C)c1ccc(-c2n[nH]c(=S)n2C2CCCC2)cc1`, the “hERG current change (%, negative = inhibition) at 10uM” value falls from 14.3% to 4.01%.

Going from `Cc1cc(NC(=O)COC(=O)[C@@H](NS(=O)(=O)c2ccccc2)C(C)C)no1` to `COc1ccc(S(=O)(=O)NC(C)C(=O)NCc2ccncc2)cc1OC` (centres unmarked), the “hERG current change (%, negative = inhibition) at 10uM” value rises from -7.67% to 15.7%.

First: Cc1c([C@H]2[C@@H](CC#N)C2(C)C)c2ccccc2n1C
Second: CCc1c(C)c(C#N)c2nc3ccccc3n2c1NCc1ccco1
The “hERG current change (%, negative = inhibition) at 10uM” value of the first is higher: -10.4% for the first, -35.4% for the second.

Going from `Clc1ccc(-c2nnc(NCc3ccccc3)c3ccccc23)cc1` to `Clc1ccc(-c2nnc(NCCN3CCCC3)c3ccccc23)cc1`, the “hERG current change (%, negative = inhibition) at 10uM” value falls from -13.3% to -71.3%.

Going from `O=C(Nc1cccc(Cl)c1)OCc1cncs1` to `Cc1ccc(C(=O)Nc2ccc3c(c2)OCO3)cc1Cl`, the “hERG current change (%, negative = inhibition) at 10uM” value rises from -2.42% to 19.7%.

Compared with `O=c1c(-c2nnc(SCc3ccc(Cl)c(Cl)c3)o2)cccn1Cc1ccccc1`, `O=c1c(-c2nnc(SCc3ccc(Cl)cc3Cl)o2)cccn1Cc1ccccc1` is lower in “hERG current change (%, negative = inhibition) at 10uM” value: 1.6% for the first, -62.5% for the second.

Compared with `O=c1c(-c2nnc(SCc3ccc(Cl)cc3)o2)cccn1Cc1ccccc1`, `Clc1ccc(CSc2ccc(-c3ccccn3)nn2)cc1` is higher in “hERG current change (%, negative = inhibition) at 10uM” value: -46.2% for the first, -2.04% for the second.

First: Cc1ccc(NC(=O)C(CC(C)C)NC(=O)C2CCC(C)CC2)nc1 (centres unmarked)
Second: CCOC(=O)C1CCN(C(=O)c2ccc(NC(=O)C3CCCO3)cc2)CC1 (centres unmarked)
The “hERG current change (%, negative = inhibition) at 10uM” value of the first is higher: -6.68% for the first, -9.35% for the second.

Going from `CCCc1cc(=O)[nH]c(SCC(=O)Nc2c(C)cccc2C)n1` to `Cc1cccc(C)c1NC(=O)CSc1nnc(-c2ccco2)n1N`, the “hERG current change (%, negative = inhibition) at 10uM” value falls from 6.31% to -4.1%.

First: COc1c(C)cc(C(=O)C2CCCN(Cc3cccc(C)n3)C2)cc1C (centres unmarked)
Second: COc1cccc(C(=O)C2CCCN(Cc3cccc(C)n3)C2)c1 (centres unmarked)
The “hERG current change (%, negative = inhibition) at 10uM” value of the first is higher: -48.7% for the first, -53.4% for the second.

Going from `COc1cccc(C(=O)C2CCCN(CC3=Cc4cc(OC)ccc4OC3)C2)c1` (centres unmarked) to `COc1cccc(C(=O)C2CCCN(Cc3ccon3)C2)c1` (centres unmarked), the “hERG current change (%, negative = inhibition) at 10uM” value rises from -56.6% to 8.72%.

Compared with `COc1ccc(C(=O)C2CCCN(Cc3ccccn3)C2)c(OC)c1` (centres unmarked), `COc1ccc(C(=O)C2CCCN(Cc3cccc(C)n3)C2)c(OC)c1` (centres unmarked) is lower in “hERG current change (%, negative = inhibition) at 10uM” value: -55.7% for the first, -76.2% for the second.

First: COc1ccc2cc(C(=O)C3CCCN(Cc4cccc(C)n4)C3)ccc2c1 (centres unmarked)
Second: COc1ccc2cc(C(=O)C3CCCN(Cc4ccccn4)C3)ccc2c1 (centres unmarked)
The “hERG current change (%, negative = inhibition) at 10uM” value of the first is lower: -66.5% for the first, -66.2% for the second.

First: CC(=O)Nc1ccc(N/C=C/C(=O)c2ccco2)cc1
Second: CC(=O)Nc1ccc(CN2CCCC(C(=O)c3cccc(C(F)(F)F)c3)C2)cc1 (centres unmarked)
The “hERG current change (%, negative = inhibition) at 10uM” value of the first is higher: 1.94% for the first, -20.7% for the second.

Compared with `Cn1nc(C(=O)Nc2nc3ccc(S(C)(=O)=O)cc3s2)ccc1=O`, `CC1Sc2ccc(S(=O)(=O)N3CCN(c4cccc(Cl)c4)CC3)cc2NC1=O` (centres unmarked) is higher in “hERG current change (%, negative = inhibition) at 10uM” value: -20.7% for the first, 9.32% for the second.

Going from `CN1CCN(C(=O)c2ccc3c(c2)N(Cc2cccc(Cl)c2)C(=O)c2ccccc2S3=O)CC1` (centres unmarked) to `NC(=O)c1nc(C(=O)N2CCN(c3ccccc3)CC2)c2ccccc2n1`, the “hERG current change (%, negative = inhibition) at 10uM” value rises from -19.5% to 2.14%.

Going from `O=C(/C=C/N1CCN(Cc2ccccc2)CC1)C(F)(F)F` to `CC(=O)Nc1ccc(CN2CCCC(C(=O)c3ccc(C(F)(F)F)cc3)C2)cc1` (centres unmarked), the “hERG current change (%, negative = inhibition) at 10uM” value falls from 4.36% to -77.3%.

First: Cc1nn(-c2ccccc2)c(Oc2ccccc2)c1C=O
Second: Cl.NCCOc1ccccc1-c1ccccc1
The “hERG current change (%, negative = inhibition) at 10uM” value of the first is higher: -6.92% for the first, -11.1% for the second.

First: Cc1ccc([N+](=O)[O-])cc1N(CC(=O)N1CCCCC1)S(C)(=O)=O
Second: CC(C)C(CC(=O)N1CCCCC1)C1CCOC(C)(C)C1 (centres unmarked)
The “hERG current change (%, negative = inhibition) at 10uM” value of the first is higher: 12.2% for the first, -2.24% for the second.

Going from `Cn1cccc1Cc1nnc(SCC(=O)Nc2cccc(F)c2)n1CCc1ccccc1` to `Cc1ccccc1NC(=O)CSc1nnc(-c2ccco2)n1N`, the “hERG current change (%, negative = inhibition) at 10uM” value rises from -20.3% to 4.14%.

Going from `CSc1ccc(CNC2CN3CCC2CC3)cc1.Cl` (centres unmarked) to `CCNC(=O)N1CCCC(C(=O)c2ccc(C(F)(F)F)cc2)C1` (centres unmarked), the “hERG current change (%, negative = inhibition) at 10uM” value falls from -10.7% to -23.4%.

Compared with `C[C@@H]1CCC2[C@](C)(CO)[C@@H](O)CC[C@]2(C)[C@@]12CCC(CO)(CCO)O2` (some centres unmarked), `CCOc1ccc(C(=O)COC(=O)CN2C(=O)NC3(CCCCC3C)C2=O)cc1` (centres unmarked) is lower in “hERG current change (%, negative = inhibition) at 10uM” value: 26.8% for the first, -42.7% for the second.

First: O=C1CN(C(=O)COc2ccc(F)cc2Br)c2ccccc2N1
Second: CCN(CC(=O)Nc1c(F)cccc1F)C(=O)c1n[nH]c2ccccc12
The “hERG current change (%, negative = inhibition) at 10uM” value of the first is lower: -29.9% for the first, 10.4% for the second.

Going from `O=C(O)c1ccc2c(=O)n3cc(C(=O)c4ccccc4O)cc(Cl)c3nc2c1` to `COc1ccc2cc(C(=O)C3CCCN(C(=O)CCc4ccccn4)C3)ccc2c1` (centres unmarked), the “hERG current change (%, negative = inhibition) at 10uM” value falls from 1.38% to -45.2%.

First: COc1cccc(C(=O)C2CCCN(Cc3ccccn3)C2)c1 (centres unmarked)
Second: COc1ccc(C(=O)C2CCCN(Cc3ccon3)C2)cc1OC (centres unmarked)
The “hERG current change (%, negative = inhibition) at 10uM” value of the first is lower: -26% for the first, 11.2% for the second.

Compared with `COc1ccc(C(=O)C2CCCN(Cc3sc(N4CCCC4)nc3Cl)C2)c(OC)c1` (centres unmarked), `COc1ccc(C(=O)C2CCCN(Cc3ccon3)C2)c(OC)c1` (centres unmarked) is lower in “hERG current change (%, negative = inhibition) at 10uM” value: -49.7% for the first, -53.9% for the second.

First: Cc1ccc(OCCN2CCN(C(=O)CCC(=O)Nc3nnc(C)s3)CC2)cc1
Second: Cc1cccc(NC(=O)CSc2nnc(CNC(=O)c3ccco3)n2C)c1C
The “hERG current change (%, negative = inhibition) at 10uM” value of the first is higher: -7.69% for the first, -17.3% for the second.

Going from `Nc1nc(SC2c3cccc4cccc(c34)C2NS(=O)(=O)c2ccccc2)n[nH]1` (centres unmarked) to `Cc1ccccc1NC(=O)CSc1n[nH]c(-c2ccco2)n1`, the “hERG current change (%, negative = inhibition) at 10uM” value rises from 5.88% to 10.1%.

Going from `Cc1nc2ccc(C(=O)O)cc2c2c1CC(C)S2` (centres unmarked) to `Cc1[nH]n2c(=O)cc(C(C)C)nc2c1-c1ccccc1`, the “hERG current change (%, negative = inhibition) at 10uM” value rises from -16% to -12.1%.

First: CCCCN1CC(=O)N2[C@H]3c4ccccc4OC[C@@H]3[C@H](c3ccccc3)[C@]2(C)C1=O
Second: Cc1ccccc1NC(=O)CSc1nnc(-c2ccco2)c(-c2ccco2)n1
The “hERG current change (%, negative = inhibition) at 10uM” value of the first is higher: -19.9% for the first, -53.9% for the second.

Going from `Cc1cccc(CN2CCCC(C(=O)c3ccc(C(F)(F)F)cc3)C2)n1` (centres unmarked) to `CC(C)(C)c1ccc(C(=O)C2CCCN(Cc3ccon3)C2)cc1` (centres unmarked), the “hERG current change (%, negative = inhibition) at 10uM” value rises from -68.2% to -1.45%.

Going from `CCOC(=O)c1c(C)[nH]c(C)c1C(=O)COC(=O)C1CCCN1S(=O)(=O)c1ccccc1F` (centres unmarked) to `Cc1cccc(C)c1NC(=O)CSc1nc(-c2ccco2)cc(C(F)(F)F)n1`, the “hERG current change (%, negative = inhibition) at 10uM” value rises from -2.63% to 4.77%.

Going from `CCOc1ccc(NC(=S)NC(=O)c2cncc(Br)c2)cc1` to `Cc1cccc(NC(=O)CSc2nnc(-c3ccco3)o2)c1C`, the “hERG current change (%, negative = inhibition) at 10uM” value falls from 10.1% to -4.42%.

Compared with `Cc1cccc(NC(=O)CSc2nnc(-c3ccco3)c(-c3ccco3)n2)c1C`, `Cc1cccc(C)c1NC(=O)CSc1nnc(-c2ccco2)c(-c2ccco2)n1` is lower in “hERG current change (%, negative = inhibition) at 10uM” value: -66.4% for the first, -67.1% for the second.
